Data as given in the supplement of paper PMC7156485.

tested on: HCC1569; test: H1.0 immunofluorescence intensity relative to DMSO (% of DMSO); higher = stronger H1.0 induction, active = 140 or more; details: concentration: 10 µM; 24 h
Outline: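 In 384-well plates holding 800 HCC1569 or TDF cells per well in RPMI with 10% FBS, compounds were tested at 10 µM for 24 h at 37 °C in triplicate. Fixation used 3.7% formaldehyde. Staining used a rabbit anti-H1.0 antibody with an AlexaFluor 647 secondary, plus DAPI. Each value, H1.0 nuclear intensity or cell number, is a median of replicates shown as percent of the plate control, and HCC1569 values were smoothed for positional effects.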
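Note: TDF is a line of transformed human dermal fibroblasts of mesenchymal origin.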

H1.0 immunofluorescence intensity, inactive:
CC(C[N+](C)(C)C)OC(N)=O (stereo not drawn) [Carbamyl-beta-methylcholine] 108
NC(CCC(=O)NC(CSN=O)C(=O)NCC(=O)O)C(=O)O (stereo not given) [S-Nitrosoglutathione] 90.2
Cl.NO [Hydroxylamine hydrochloride] 89.7
CCCCCC=CCC(O)C=Cc1cccc(CC(O)CCCCO)n1 (stereo not given) 113
Nc1ccc(S(=O)(=O)Nc2ncccn2)cc1 [Sulfadiazine] 96.7
CS(=O)(=O)O.C[C@H](NCc1ccc(OCc2cccc(F)c2)cc1)C(N)=O 98.6
C#CC(N)CCC(=O)O (stereo not given) [gamma-Acetylinic GABA] 84.4
N=C1Sc2ccccc2C2=NCCCN12 112
O=C(NCCN1CCC(n2c(=O)[nH]c3cc(Cl)ccc32)CC1)c1ccc(F)cc1 99.5
Nc1nc(=O)c2nc(Br)n(C3OC4COP(=O)([O-])OC4C3O)c2[nH]1.[Na+] (stereo not given) [8-Bromo-cGMP sodium] 92.8
COC(=O)NC(C(=O)NC(Cc1ccccc1)C(O)CN(Cc1ccc(-c2ccccn2)cc1)NC(=O)C(NC(=O)OC)C(C)(C)C)C(C)(C)C (stereo not given) [Atazanavir] 103
O=C1NCCN1CCN1CCC(c2cn(-c3ccc(F)cc3)c3ccc(Cl)cc23)CC1 139
CCCCCCCCCCCCCCCCCCCCCC(=O)O [Docosanoic acid] 101
COc1ccc(-c2ccc3cc(C(=O)O)ccc3c2)cc1C12CC3CC(CC(C3)C1)C2 [Adapalene] 102
Cl.c1ccc2c(c1)CCCC2C1=NCCN1 (stereo not given) [Tetrahydrozoline hydrochloride] 98.3
Nc1cc(-c2ccncc2)c[nH]c1=O [amrinone] 114
CN(C)CCCOC1C(C(O)CO)OC2OC(C)(C)OC21.Cl (stereo not given) [Amiprilose hydrochloride] 91.5
O=C(NCCCCCCNC(=O)ON=C1CCCCC1)ON=C1CCCCC1 97.1
Cn1c2ccccc2c2c3c(c4c5ccccc5n(CCC#N)c4c21)CNC3=O 99.5
O=C1CC(c2ccccc2)Oc2cc(O)cc(O)c21 (stereo not given) [Pinocembrin] 91.1
CC1OC(n2cc(F)c(=O)[nH]c2=O)C(O)C1O (stereo not given) [Doxifluridine] 101
N[C@H](CCC(=O)NCS(=O)(=O)O)C(=O)O [gamma-D-Glutamylaminomethylsulfonic acid] 93.6
O=c1c(O)c(-c2cc(O)c(O)c(O)c2)oc2cc(O)ccc12 [Robinetine] 90.7
CCCCc1oc2ccccc2c1C(=O)c1cc(I)c(OCCN(CC)CC)c(I)c1.Cl [Amiodarone hydrochloride] 101
CCCCOc1cc(CC2CNC(=O)N2)ccc1OC (stereo not given) 86.2
O=c1oc2cc(O)ccc2c2oc3cc(O)ccc3c12 [Coumestrol] 94.6
COc1cc2nccc(Oc3ccc(NC(=O)Nc4ccc(F)cc4F)c(F)c3)c2cc1OC 108
CCCCC=CCCCCCCCC(=O)O [9(Z)-Tetradecenoic acid] 99.8
COc1ccc2cc(C(C)C(=O)O)ccc2c1 (stereo not given) [Naproxen] 109
CCC(CCC(C)C1CCC2C3CC=C4CC(O)CCC4(C)C3CCC12C)C(C)C (stereo not given) 90.6
CCCCN1CCC(n2c(=O)[nH]c3ccccc32)CC1.O=C(O)C(=O)O [NS 521 oxalate] 98.3
Cl.Cl.Cl.Ic1ccc(N2CCN(Cc3c[nH]c4ncccc34)CC2)cc1 [L-750,667 trihydrochloride] 108
CC12CCC(=O)C=C1CCC1C2CCC2(C)C1CCC2(O)C(=O)CO (stereo not given) [Cortexolone] 96.2
Nc1c2c(nc3ccccc13)CCCC2O.O=C(O)C=CC(=O)O (stereo not given) [Hydroxytacrine] 101
CC(CN1c2ccccc2Sc2ccccc21)N(C)C.Cl (stereo not given) [Promethazine hydrochloride] 106
N#Cc1c(O)c2c(-c3ccc(-c4ccccc4O)cc3)csc2[nH]c1=O 96.3
Cn1c(=O)c2[nH]c(-c3ccccc3)nc2n(C)c1=O [1,3-Dimethyl-8-phenylxanthine] 92
O=C(Nc1cccc2c(=O)cc(-c3nn[nH]n3)oc12)c1ccc(OCCCCc2ccccc2)cc1 [Pranlukast] 109
COc1ccc(C(=O)Nc2sc3c(c2C(N)=O)CCCC3)cc1OC [Flt-3 Inhibitor] 119
C#CCN1C(C)=C(C(=O)OC)C(c2cccc([N+](=O)[O-])c2)C(C(=O)OCC)=C1C (stereo not given) 103
